Data on eleven compounds can be found in PubChem BioAssay (Tox21).

A number with no mark means an inactive call. Results filed as inconclusive are left out. Activity calls are given as the source filed them. The call rests on the fitted dose curve; in most records, active means well fitted curve in the direction sought with a large enough effect in the repeat runs; inconclusive means weak or mixed curves; inactive means no such curve, though single readings can be large; an effect the other way counts as inactive or inconclusive.

Experiment [1] can be described thus: Human pregnane X receptor (PXR) small molecule agonists, qHTS cell viability counter screen (AID 1346977). Further: nearly all actives have a fitted effect of over 50% in size. The essentials: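 PXR-Luc HepG2 cells (2,000/well, 5% charcoal-stripped FBS) preincubated 5 hr, then exposed to compounds 24 hr at 37 C. Viability read in the same wells by CellTiter-Fluor fluorescence, reagent added at 23 hr, 1 hr incubation.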
A short description of experiment [2]: Caspase-3/7 induction in HepG2 cells by small molecules, qHTS assay (AID 1346978). Further: nearly all actives have a fitted effect of over 15% in size. In short, it runs like this: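 Caspase-3/7 induction was measured by Caspase-Glo 3/7 luminescence (30 min, room temperature) after a 17 hr compound exposure of wild-type HepG2 cells seeded at 2,000 per well and pre-incubated 5 hr.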
A short description of experiment [3]: Caspase-3/7 induction in CHO-K1 cells by small molecules, qHTS cell viability counter screen (AID 1346979). Further: nearly all actives have a fitted effect of over 35% in size. The essentials: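 Wild-type CHO-K1 cells (1,500/well) treated with compound after 5 h plating; after 16 h at 37C, viability read as CellTiter-Fluor fluorescence following 1 h reagent incubation, in the same wells as the caspase read.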
Experiment [4] is described as follows: Caspase-3/7 induction in CHO-K1 cells by small molecules, qHTS assay (AID 1346980). Further: nearly all actives have a fitted effect of over 15% in size. In short, it runs like this: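 Luminescent Caspase-Glo 3/7 read (30min, room temperature) quantified apoptosis induction. Cells were wild-type CHO-K1, treated with compound for 17hr at 37 C and 5% CO2.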
Experiment [5] in a line: Caspase-3/7 induction in HepG2 cells by small molecules, qHTS cell viability counter screen (AID 1346981). Further: series mostly up to about 92 µM; nearly all actives have a fitted effect of over 30% in size. In short, it runs like this: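 Counter screen for cytotoxicity: HepG2 exposed 16 hr to compounds, then CellTiter-Fluor viability signal (fluorescence, 1 hr reagent incubation).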
Experiment [6] concerns the target Nuclear receptor subfamily 1 group I member 2 (Homo sapiens) (UniProt O75469). Briefly: Human pregnane X receptor (PXR) small molecule agonists, qHTS assay (AID 1346982). Further: nearly all actives have a fitted effect of over 35% in size. Further: potency means the concentration at half of the fitted maximal effect. In short, it runs like this:
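Luminescence (ONE-Glo, 30 min RT) after 24 hr compound exposure of PXR-Luc HepG2 cells; cells rested 5 hr post-plating in 5% charcoal-stripped FBS medium.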

Experiment [7] has as its target Cytochrome P450 2D6 (Homo sapiens) (UniProt P10635). Briefly: Cytochrome P450 Family 2 Subfamily D Member 6 (CYP2D6) small molecule antagonists: luciferase reporter qHTS assay (AID 1671196). Further: nearly all actives have a fitted effect of over 50% in size. Further: potency means the concentration at half of the fitted maximal effect. The essentials:
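Inhibition of CYP2D6 was gauged by loss of luminescence, since light produced tracks the luciferin generated from a proluciferin substrate. A 10 min room-temperature preincubation preceded 1 h NADPH-supported turnover.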

For experiment [8], the target named is Cytochrome P450 2C19 (Homo sapiens) (UniProt P33261). Briefly: Cytochrome P450 Family 2 Subfamily C Member 19 (CYP2C19) small molecule antagonists: luciferase reporter qHTS assay (AID 1671197). Further: nearly all actives have a fitted effect of over 65% in size. Further: potency means the concentration at half of the fitted maximal effect. The essentials: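 Inhibition of CYP2C19 was scored from loss of luminescence in a P450-Glo proluciferin substrate assay, NADPH-started and run 1 h at 37C, with ketoconazole as positive control.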

Experiment [9] concerns the target Cytochrome P450 2C9 (Homo sapiens) (UniProt P11712). Nature of the experiment: Cytochrome P450 Family 2 Subfamily C Member 9 (CYP2C9) small molecule antagonists: luciferase reporter qHTS assay (AID 1671198). Further: nearly all actives have a fitted effect of over 50% in size. Further: potency means the concentration at half of the fitted maximal effect. The essentials: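 Enzyme-substrate mix preincubated with compound 10 min at room temperature; reaction started with NADPH regeneration solution, 1 h 37C. Luminescent luciferin product read after 20 min detection reagent.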

Experiment [10] concerns the target Voltage-gated inwardly rectifying potassium channel KCNH2 (Homo sapiens) (UniProt Q12809). Nature of the experiment: Human Ether-a-go-go-Related Gene (hERG) channel small molecule antagonists: fluorescence cell-based qHTS assay (AID 1671200).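 Further: hERG-expressing U2OS cells given a thallium stimulus after FluxOR II dye loading; series mostly up to about 77 µM; nearly all actives have a fitted effect of over 50% in size.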 The essentials: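 hERG-U2OS cells plated overnight at 37 C, loaded with FluxOR II dye 1 h at RT in dark; after 10 min, thallium stimulus added. Fluorescence (480/540 nm) read kinetically for 2 min at 1 s intervals.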

The target of experiment [11] is Cytochrome P450 3A4 (Homo sapiens) (UniProt P08684). Briefly: Cytochrome P450 Family 3 Subfamily A Member 4 (CYP3A4) small molecule antagonists: luciferase reporter qHTS assay (AID 1671201). The essentials: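 P450-Glo CYP3A4 luminescent assay: compounds preincubated 10 min at room temperature with enzyme and proluciferin substrate, NADPH regeneration added, 1 h room-temperature reaction, stopped with luciferin detection reagent; luminescence read after 20 min. Ketoconazole positive control.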

In experiment [12] the target is Cytochrome P450 1A2 (Homo sapiens) (UniProt P05177). Nature of the experiment: Cytochrome P450 Family 1 Subfamily A Member 2 (CYP1A2) small molecule antagonists: luciferase reporter qHTS assay (AID 1671199). Further: nearly all actives have a fitted effect of over 50% in size. Further: potency means the concentration at half of the fitted maximal effect. The essentials:
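Signal from luciferin formed by CYP1A2 from a proluciferin substrate is read as luminescence, expressed in relative luminescence units. Compounds sit with enzyme 10 min, NADPH-driven reaction runs 1 h, all at room temperature.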

The target of experiment [13] is Nuclear receptor subfamily 1 group I member 2 (Rattus norvegicus) (UniProt Q9R1A7). Briefly: Rat pregnane X receptor (rPXR) activation by small molecules, qHTS assay (AID 1346983). Further: nearly all actives have a fitted effect of over 20% in size. Conditions: rPXR luciferase reporter cells, One-Glo luminescence, 24 h; max activation: active compounds read high. In short, it runs like this: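 Luminescent readout (One-Glo luciferase, 30 min room temperature) followed 24 hr compound treatment at 37 C of rPXR cells plated 2,000 per well and preincubated 5hr; qHTS format with compounds delivered in DMSO.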

The target of experiment [14] is Nuclear receptor subfamily 1 group I member 2 (Homo sapiens) (UniProt O75469). Briefly: CYP3A4 induction through human pregnane X receptor (PXR) by small molecules, qHTS assay (AID 1346984). Further: nearly all actives have a fitted effect of over 40% in size. The essentials: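 DPX-2 reporter cells; 24h cpd, 37C; Luciferin-IPA 3uM final x3h; One-Glo 30 min RT; lumi read.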
Experiment [15] shares this target. Nature of the experiment: Human pregnane X receptor (PXR) activation by small molecules, qHTS assay (AID 1346985). Further: nearly all actives have a fitted effect of over 40% in size. The essentials:
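DPX-2 cells (HepG2 co-transfected with a PXR response element and a CYP3A4-promoter luciferase construct) were seeded at 2,000 per well, rested 5 hr at 37C, then exposed to DMSO-dissolved compounds for 24 hr. Activation was read as luciferase luminescence.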
On the % scale 0 is the no-effect control and ±100 the full control effect.

Sequence of Cytochrome P450 3A4 (Homo sapiens) (P08684 whole entry, looked up): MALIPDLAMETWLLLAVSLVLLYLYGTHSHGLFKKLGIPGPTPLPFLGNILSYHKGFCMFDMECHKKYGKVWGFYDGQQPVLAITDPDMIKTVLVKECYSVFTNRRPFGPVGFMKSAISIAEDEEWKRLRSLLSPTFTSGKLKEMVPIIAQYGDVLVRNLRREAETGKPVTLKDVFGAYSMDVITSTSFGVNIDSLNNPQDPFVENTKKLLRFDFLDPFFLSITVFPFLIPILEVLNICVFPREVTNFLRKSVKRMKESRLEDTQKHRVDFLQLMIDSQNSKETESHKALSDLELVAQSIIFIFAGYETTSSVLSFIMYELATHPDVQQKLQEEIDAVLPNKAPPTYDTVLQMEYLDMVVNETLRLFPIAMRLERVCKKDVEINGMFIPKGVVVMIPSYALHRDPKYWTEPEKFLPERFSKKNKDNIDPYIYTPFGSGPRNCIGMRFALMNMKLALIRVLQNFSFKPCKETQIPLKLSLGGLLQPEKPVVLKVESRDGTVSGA
Sequence of Cytochrome P450 2C9 (Homo sapiens) (P11712 whole entry, looked up): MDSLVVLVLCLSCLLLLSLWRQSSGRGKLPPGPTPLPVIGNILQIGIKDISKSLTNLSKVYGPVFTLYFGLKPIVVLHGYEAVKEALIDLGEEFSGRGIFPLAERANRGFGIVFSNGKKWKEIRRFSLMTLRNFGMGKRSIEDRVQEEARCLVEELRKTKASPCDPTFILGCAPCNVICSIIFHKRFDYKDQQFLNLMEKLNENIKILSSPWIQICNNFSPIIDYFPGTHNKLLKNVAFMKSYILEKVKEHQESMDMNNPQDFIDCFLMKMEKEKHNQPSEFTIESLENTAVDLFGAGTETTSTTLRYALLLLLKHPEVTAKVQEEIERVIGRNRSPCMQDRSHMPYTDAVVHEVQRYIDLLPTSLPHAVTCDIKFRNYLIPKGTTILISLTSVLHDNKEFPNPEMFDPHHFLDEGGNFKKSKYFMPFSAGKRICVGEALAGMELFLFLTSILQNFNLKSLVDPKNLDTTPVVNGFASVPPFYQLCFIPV
Sequence of Voltage-gated inwardly rectifying potassium channel KCNH2 (Homo sapiens) (Q12809 whole entry, looked up): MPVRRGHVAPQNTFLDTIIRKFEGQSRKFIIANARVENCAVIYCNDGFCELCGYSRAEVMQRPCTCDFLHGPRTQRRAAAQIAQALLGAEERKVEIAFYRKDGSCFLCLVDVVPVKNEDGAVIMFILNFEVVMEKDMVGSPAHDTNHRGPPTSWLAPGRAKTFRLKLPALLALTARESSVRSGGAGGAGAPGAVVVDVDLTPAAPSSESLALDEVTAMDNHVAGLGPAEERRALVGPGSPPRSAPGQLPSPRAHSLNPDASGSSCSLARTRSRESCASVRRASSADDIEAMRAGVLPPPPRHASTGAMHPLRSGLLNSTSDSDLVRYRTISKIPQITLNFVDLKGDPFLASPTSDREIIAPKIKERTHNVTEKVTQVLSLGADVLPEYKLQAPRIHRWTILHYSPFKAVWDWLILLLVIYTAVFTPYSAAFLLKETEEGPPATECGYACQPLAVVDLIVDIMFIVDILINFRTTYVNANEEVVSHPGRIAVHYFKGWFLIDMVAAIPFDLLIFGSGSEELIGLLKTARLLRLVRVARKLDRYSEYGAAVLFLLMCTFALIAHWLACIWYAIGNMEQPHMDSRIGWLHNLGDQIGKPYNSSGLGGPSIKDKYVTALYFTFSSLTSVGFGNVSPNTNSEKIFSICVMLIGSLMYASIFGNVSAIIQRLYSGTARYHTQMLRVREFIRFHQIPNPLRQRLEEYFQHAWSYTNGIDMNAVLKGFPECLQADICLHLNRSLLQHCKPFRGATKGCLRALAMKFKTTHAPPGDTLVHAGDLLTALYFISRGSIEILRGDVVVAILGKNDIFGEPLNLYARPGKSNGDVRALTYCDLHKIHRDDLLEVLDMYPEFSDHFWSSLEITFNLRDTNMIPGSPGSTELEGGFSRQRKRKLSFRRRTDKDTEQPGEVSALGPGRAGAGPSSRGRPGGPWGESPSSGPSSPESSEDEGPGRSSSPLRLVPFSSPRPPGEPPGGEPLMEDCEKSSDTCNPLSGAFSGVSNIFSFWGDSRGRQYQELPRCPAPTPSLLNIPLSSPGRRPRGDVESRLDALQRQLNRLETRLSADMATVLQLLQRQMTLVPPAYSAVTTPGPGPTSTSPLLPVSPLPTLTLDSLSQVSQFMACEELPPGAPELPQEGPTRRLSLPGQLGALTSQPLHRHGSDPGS
Sequence of Cytochrome P450 1A2 (Homo sapiens) (P05177 whole entry, looked up): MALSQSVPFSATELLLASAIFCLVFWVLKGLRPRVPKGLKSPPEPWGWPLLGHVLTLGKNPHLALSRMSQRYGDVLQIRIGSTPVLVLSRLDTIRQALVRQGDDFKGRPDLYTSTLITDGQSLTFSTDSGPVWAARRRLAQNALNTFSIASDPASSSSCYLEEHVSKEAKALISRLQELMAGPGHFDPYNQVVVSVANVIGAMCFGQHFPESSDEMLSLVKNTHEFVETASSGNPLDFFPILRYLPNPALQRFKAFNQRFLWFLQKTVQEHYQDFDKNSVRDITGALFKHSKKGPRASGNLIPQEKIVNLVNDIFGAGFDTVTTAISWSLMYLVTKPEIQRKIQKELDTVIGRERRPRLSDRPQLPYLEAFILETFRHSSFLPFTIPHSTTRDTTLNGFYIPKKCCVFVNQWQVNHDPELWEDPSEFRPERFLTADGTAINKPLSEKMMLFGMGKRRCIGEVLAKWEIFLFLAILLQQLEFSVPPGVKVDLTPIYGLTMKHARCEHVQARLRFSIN
Sequence of Nuclear receptor subfamily 1 group I member 2 (Homo sapiens) (O75469 whole entry, looked up): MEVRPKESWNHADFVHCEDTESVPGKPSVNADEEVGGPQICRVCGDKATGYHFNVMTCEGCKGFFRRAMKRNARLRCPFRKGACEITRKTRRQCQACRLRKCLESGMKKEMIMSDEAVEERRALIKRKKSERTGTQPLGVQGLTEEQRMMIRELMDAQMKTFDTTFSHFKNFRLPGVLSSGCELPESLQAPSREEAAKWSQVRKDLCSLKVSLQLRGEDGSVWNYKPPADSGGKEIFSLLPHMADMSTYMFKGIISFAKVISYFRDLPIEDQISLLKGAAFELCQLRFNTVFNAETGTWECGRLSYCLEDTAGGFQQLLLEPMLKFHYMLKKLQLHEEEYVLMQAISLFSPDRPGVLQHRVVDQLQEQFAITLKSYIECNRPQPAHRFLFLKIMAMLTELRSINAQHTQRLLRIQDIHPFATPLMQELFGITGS
Sequence of Cytochrome P450 2D6 (Homo sapiens) (P10635 whole entry, looked up): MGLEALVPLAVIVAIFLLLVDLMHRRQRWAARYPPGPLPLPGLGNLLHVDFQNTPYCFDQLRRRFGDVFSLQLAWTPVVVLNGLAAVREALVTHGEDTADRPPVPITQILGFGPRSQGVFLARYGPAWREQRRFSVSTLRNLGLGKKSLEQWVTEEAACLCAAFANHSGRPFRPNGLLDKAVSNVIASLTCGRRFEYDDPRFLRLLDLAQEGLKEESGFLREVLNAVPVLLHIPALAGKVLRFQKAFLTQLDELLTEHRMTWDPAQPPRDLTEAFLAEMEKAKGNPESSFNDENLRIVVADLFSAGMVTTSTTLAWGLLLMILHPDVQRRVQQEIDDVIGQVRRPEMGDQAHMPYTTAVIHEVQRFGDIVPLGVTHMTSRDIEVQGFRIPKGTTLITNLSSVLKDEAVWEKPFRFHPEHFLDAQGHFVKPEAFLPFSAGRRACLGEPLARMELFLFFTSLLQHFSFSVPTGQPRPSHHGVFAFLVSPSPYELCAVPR
Sequence of Cytochrome P450 2C19 (Homo sapiens) (P33261 whole entry, looked up): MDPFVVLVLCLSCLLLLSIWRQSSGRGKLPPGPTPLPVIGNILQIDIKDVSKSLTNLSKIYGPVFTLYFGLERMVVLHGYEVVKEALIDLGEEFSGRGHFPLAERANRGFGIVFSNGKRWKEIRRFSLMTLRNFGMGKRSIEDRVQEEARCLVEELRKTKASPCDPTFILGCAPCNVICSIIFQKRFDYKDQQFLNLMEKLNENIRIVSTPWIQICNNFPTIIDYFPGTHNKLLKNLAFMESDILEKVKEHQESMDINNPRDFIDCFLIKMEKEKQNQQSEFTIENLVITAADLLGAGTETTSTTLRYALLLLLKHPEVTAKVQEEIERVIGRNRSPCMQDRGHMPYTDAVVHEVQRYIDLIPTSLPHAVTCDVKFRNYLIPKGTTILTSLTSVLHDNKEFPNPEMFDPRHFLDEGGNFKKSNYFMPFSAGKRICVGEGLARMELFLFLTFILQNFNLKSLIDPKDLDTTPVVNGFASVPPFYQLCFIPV
Sequence of Nuclear receptor subfamily 1 group I member 2 (Rattus norvegicus) (Q9R1A7 whole entry, looked up): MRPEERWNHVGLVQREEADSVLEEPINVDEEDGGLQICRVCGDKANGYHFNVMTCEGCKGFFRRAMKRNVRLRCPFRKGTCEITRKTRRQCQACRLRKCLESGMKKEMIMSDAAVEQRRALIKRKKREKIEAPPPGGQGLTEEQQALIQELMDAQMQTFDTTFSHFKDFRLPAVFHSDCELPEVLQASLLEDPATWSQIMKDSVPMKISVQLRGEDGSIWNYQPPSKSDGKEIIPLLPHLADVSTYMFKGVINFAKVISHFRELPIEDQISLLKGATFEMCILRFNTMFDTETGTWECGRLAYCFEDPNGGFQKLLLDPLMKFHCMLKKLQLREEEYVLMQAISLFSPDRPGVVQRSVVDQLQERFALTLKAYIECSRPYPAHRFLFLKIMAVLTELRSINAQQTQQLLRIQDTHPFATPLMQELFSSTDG

As for `CSc1ccc(C=O)cc1`, the Potency entry in [1], in experiment [3], in experiment [6], in experiment [7], in [8] and in experiment [9] was “inactive” each time. Also, the Potency entry in experiment [10] and in experiment [11] was “inactive” throughout. Further, the call in experiment [2], in [4] and in experiment [5] was inactive.
`Oc1ccc2c(c1)OC[C@@H](N1CCC(O)(c3ccc(F)cc3)CC1)[C@H]2O`: the Potency entry in experiment [1], in experiment [3], in [10] and in [11] was “inactive” throughout. Moreover, the call in experiment [2], in experiment [4] and in experiment [5] was inactive. In addition, the Potency is 11.9 µM (active) in [6], 3.89 µM (active) in experiment [8], 13.8 µM (active) in experiment [9] and 7.76 µM (active) in experiment [12].
For `CC(C)N1C(=O)c2ccccc2C1=O`, the Potency result in experiment [1], in experiment [3], in experiment [6], in [7], in experiment [8] and in [9] was “inactive” throughout. Moreover, the Potency entry in experiment [10] and in experiment [11] was “inactive” each time. Also, the call in experiment [2], in experiment [4] and in experiment [5] was inactive. Moreover, the Potency in experiment [12] is 35.6 µM (active).
In the case of `C=CC(=O)N1CCOCC1`, the Potency entry in [1], in [3], in experiment [6], in experiment [9], in [10] and in [11] was “inactive” throughout. Moreover, the compound was called inactive in experiment [2], in experiment [4] and in [5]. Also, the Potency in [8] is 35.6 µM (active).
For the compound `NC(N)=NS(=O)(=O)c1ccc(N)cc1`, the Potency result in [1], in experiment [3], in experiment [6], in experiment [14], in experiment [15] and in experiment [7] was “inactive” in each case. The Potency result in experiment [8], in [9], in [12], in [10] and in experiment [11] was “inactive” each time. Besides, the compound was classed as inactive in [2] and in experiment [4]. Further, in [13], the max activation was -6.55%.
Turning to `O=Cc1ccccc1[N+](=O)[O-]`, the Potency entry in [1], in experiment [3], in [6], in experiment [7], in experiment [10] and in experiment [11] was “inactive” in each case. Further, the compound was classed as inactive in experiment [2], in experiment [4] and in experiment [5]. Also, the Potency in experiment [12] was 31.7 µM (active).
Consider `CC(C)c1cccc(C(C)C)c1N`, for which the Potency entry in experiment [1], in experiment [3], in [6], in experiment [7], in experiment [8] and in experiment [10] was “inactive” each time. Further, in experiment [11], the Potency entry was “inactive”. The call in experiment [2], in experiment [4] and in experiment [5] was inactive. The Potency in experiment [12] is 20 µM (active).
For `O=C1C(CCS(=O)c2ccccc2)C(=O)N(c2ccccc2)N1c1ccccc1` (stereo unspecified), the Potency result in [1], in [3], in [12] and in [10] was “inactive” throughout. Moreover, the compound was classed as inactive in experiment [2], in experiment [4] and in experiment [5]. Moreover, in experiment [13], the max activation is -2.19%. In experiment [9], the Potency is 30.9 µM (active).
In the case of `NC(=O)Nc1nc2ccccc2[nH]1`, the Potency entry in [1], in experiment [3], in [6], in experiment [10] and in experiment [11] was “inactive” each time. The compound was classed as inactive in [2], in experiment [4] and in experiment [5]. In addition, the Potency in experiment [7] was 31.5 µM (active); in experiment [8] it was 39.6 µM (active); in [12], 39.6 µM (active).
For `CC(C)c1cccc(O)c1`, the Potency entry in experiment [1], in experiment [3], in [6], in experiment [7], in experiment [8] and in experiment [9] was “inactive” in each case. Also, the Potency entry in experiment [10] and in experiment [11] was “inactive” throughout. Moreover, the compound was classed as inactive in experiment [2], in experiment [4] and in experiment [5].
`CCCCCCC(CCCCCCCCCCC(=O)OCC(COC(C)=O)OC(C)=O)OC(C)=O` (stereo unspecified): the Potency entry in experiment [1], in [3], in [6], in [7], in experiment [8] and in [10] was “inactive” in each case. Also, the Potency result in [11] was “inactive”. For the same compound, the result in experiment [2], in [4] and in experiment [5] was inactive. Further, the Potency in experiment [9] was 2.45 µM (active).
